In the library only some 19% were active in any assay of this set; here they are far more common.
DT40 TDP1 CPT: DT40-hTDP1 cell growth loss with CPT; 12% of 420,000 active; chicken DT40 Tdp1-/-;hTDP1 cells + 20 nM CPT, ATP luminescence, 48 h; Potency, µM (highest dose often 46.2 µM), hits mostly inhibitors; note: nearly all actives have a fitted effect of over 55% in size
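Chicken DT40 Tdp1-/- cells complemented with human TDP1, 400 cells/well, exposed to compounds plus 20 nM camptothecin for at least 48 h at 37 C; viability read as ATP content by CellTiter-Glo luminescence.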
IL1B secr inh: inflammasome signaling inhibition, IL-1 beta readout. THP-1 LPS/ATP IL-1B secretion, AlphaLISA, 16 h; active compounds read low. activity change, % at 57.5 µM. 4.7% of 360,000 active; in the data active = activity change below about -50%; inconclusive = mostly about -30% to -49%
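Secreted IL-1B measured by AlphaLISA bead assay after 16 h compound exposure of THP-1 cells; compounds (final up to 57.5 uM) added 1 h before LPS (250 ng/mL) and ATP (1.25 mM) stimulation; lower signal means less secretion.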
HT1080 IDH1KD tx: HT-1080 IDH1 knockdown cell toxicity (counter line) | Potency, µM (doses to about 46.1 µM), hits mostly cytotoxic | 2% of 360,000 active | HT-1080 IDH1 knockdown viability, ATP luminescence, 48 h
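Assay cells: HT-1080 with IDH1 knockdown, 750 per well, RPMI/5% FBS. Exposure: 48 h at 37 °C following 2 h pre-incubation. Read: CellTiter-Glo luminescence; fitted concentration-response, curve class assigned.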
ELG1 DNA repair: blocks ELG1-dependent DNA repair in HEK293T cells. 2.3% of 330,000 active. HEK293T ELG1-luciferase reporter, luminescence, 16 h; DNA damage induced by 5-fluorouridine. Potency, µM (top dose mostly 46.1 µM), hits mostly inhibitors; note: nearly all actives have a fitted effect of over 55% in size
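HEK293T cells expressing luciferase-tagged ELG1 (2,000/well) received 5-Fluorouridine plus compound or DMSO for 16 hr at 37 °C. Luciferase was read by ONE-Glo luminescence after 30 min at room temperature.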
TDP1 cell noCPT: qHTS for Inhibitors of human tyrosyl-DNA phosphodiesterase 1 (TDP1): qHTS in cells in absence of CPT; DT40 Tdp1-/- hTDP1 cells, no CPT, ATP luminescence, 48 h; Potency, µM (highest dose often 46.2 µM), most hits filed as inhibitors; 15% of 420,000 active; AID 686978, 2013; note: nearly all actives have a fitted effect of over 55% in size
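Growth kinetics read by CellTiter-Glo luminescence after ≥48 hr at 37 °C. Cells: DT40 Tdp1-/- stably carrying human TDP1, 400 per well, compound exposure in the absence of CPT (DMSO vehicle).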
HT1080NT lethal: kills 2HG-producing HT-1080-NT fibrosarcoma cells. HT-1080-NT fibrosarcoma viability, CellTiter-Glo ATP luminescence, 48 h. Potency, µM (doses to about 46.1 µM), hits mostly cytotoxic. 1.6% of 360,000 active;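 note: NT is the 2HG producing partner of a matched IDH1 knockdown line; nearly all actives have a fitted effect of over 55% in size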
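Read-out is CellTiter-Glo luminescence after 10 minutes at room temperature, following 48 hours' compound treatment of HT-1080-NT cells (750 cells/well, RPMI, 5% FBS, 37 degrees C).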
Numbers stand for hits; i = inactive; ? = inconclusive; nt = no result shown; ! = not active in a repeat; [ ] = remark or other dose. Unless noted, calls come from the whole dose curve; as a rule, active = well fitted curve in the direction sought with a large enough effect; inconclusive = small, poorly fitted or top-dose-only effect, or another doubt; inactive = no such curve, though single readings can be large; an effect the other way counts as inactive or inconclusive.

SMILES	DT40 TDP1 CPT	IL1B secr inh	HT1080 IDH1KD tx	ELG1 DNA repair	TDP1 cell noCPT	HT1080NT lethal
COCCCN1C(=O)C(CC(=O)NCCN2CCOCC2)CC(C(=O)N2CCOCC2)=C1C (stereo unspecified)	i	i	i	nt	i	i
Cc1noc(C)c1-c1ccc(C(=O)NCCC(F)(F)F)c2occc12	15µM	i	i	nt	?	i
CC(C)c1ccc(NC(=O)CSC2=Nc3ccccc3C3=NC(CC(=O)NC4CCCCC4)C(=O)N23)cc1 (stereo unspecified)	21µM	nt	nt	nt	21µM	nt
COc1cccc(/C=N/N(C)C2=NS(=O)(=O)c3ccccc32)c1O	?	i	i	i	i	i
Cc1csc2c(N3CCN(C(=O)Nc4ccc(OC(F)(F)F)cc4)CC3)ncnc12	10µM	-70	?	?	18µM	?
Cc1c(C(=O)NCCSc2ccc(Cl)cc2)cccc1[N+](=O)[O-]	i	i	i	i	i	i
O=C(NC1CC(=O)N(c2cccc(F)c2)C1)c1cc2ccccc2o1 (stereo unspecified)	i	nt	nt	nt	?	nt
CCCCOc1ccc2c(C)cc(=O)oc2c1OCCCC	16.4µM	?	i	?	25.9µM	i
CN(Cc1ccco1)c1ncncc1-c1ccc2c(c1)OCO2	?	nt	nt	nt	i	nt
Cc1ccc2c(c1)[C@H]1[C@H](CO2)[C@H](c2ccccc2)[C@]2(C)C(=O)Nc3cc(F)ccc3C(=O)N12	?	?	8.2µM	?	?	?
O=C(Nc1cccc(C(F)(F)F)c1)NC1CCCCC1	23µM	i	?	i	?	?
CCOC(=O)c1ccc(NC(=O)CC2C(=O)N(c3ccccc3)C(=O)N2Cc2ccc(C)cc2)cc1 (stereo unspecified)	?	nt	nt	nt	23µM	nt
COc1ccc(C(O)c2nc3ccccc3n2C(C)C)cc1 (stereo unspecified)	23µM	i	?	i	16µM	?
CCCCOC(=O)c1ccc(NC(=O)/C(C#N)=C/c2ccc(-c3ccccc3)o2)cc1	16.4µM	nt	nt	nt	16.4µM	nt
COc1cc2c(cc1NC(=O)c1cccc(Br)c1)CCCC2	?	i	i	i	16µM	i
O=C(Nc1ccc2[nH]c(=O)[nH]c2c1)c1ccc([N+](=O)[O-])o1	?	?	?	i	i	i[9.24 µM]
Cn1c(=O)oc2cc(S(=O)(=O)NCCC(=O)Nc3ccc(F)cc3F)ccc21	i	nt	nt	nt	i	nt
Cc1c(C(=O)N(Cc2cccc(Cl)c2)Cc2ccco2)oc2ccccc12	?	nt	nt	nt	i	nt
COc1ccccc1-c1cc(NC=O)c2ncc(-c3cccc(C(C)=O)c3)n2c1	6.5µM	i	?	nt	7.3µM	?
CCCCCCC=C1CCC(CN2CCCC2)C1=O (stereo unspecified)	2.9µM	i	?	nt	4.1µM	?
COC(=O)c1cc2ccsc2n1CC(=O)Nc1cc(Cl)ccc1OC	7.3µM	i	?	?	13µM	7.9µM
O=C(Nc1ccccc1Cl)c1cc[n+](Cc2ccc([N+](=O)[O-])cc2)cc1	i	i	i	i	i	i
Cc1c(Cl)cccc1-n1ncc(C(=O)N2CCC(C)CC2)c1C1CCN(C(=O)OC(C)(C)C)CC1	?	nt	nt	nt	21µM	nt
O=C(CN1CCN(S(=O)(=O)c2ccc(F)cc2)CC1)Nc1cccc(C(F)(F)F)c1	?	-69	i	i	i	i
CCN(CC)c1nc(C#N)nc(N(CC)CC)n1	?	i	i	i	i	i
SMILES	DT40 TDP1 CPT	IL1B secr inh	HT1080 IDH1KD tx	ELG1 DNA repair	TDP1 cell noCPT	HT1080NT lethal
CCCNC(=O)NC(=O)COC(=O)CNS(=O)(=O)/C=C/c1ccccc1	i	i	i	i	i	i
COc1ccc(CC2=CC(=O)c3ccccc3C2=O)cc1	1.84µM	-97.8	?	?	2.06µM	?
O=C(N/N=C1\CCCc2c1[nH]c1ccc([N+](=O)[O-])cc21)c1ccncc1	nt	nt	nt	i	nt	nt
O=C(Nc1ccc(N2CCN(C(=O)c3ccc(Cl)cc3)CC2)cc1)c1ccc2c(c1)OCCO2	13µM	-61	i	4.1µM	23µM	?
CCN(CC)CCNC(=O)Cc1c(C(=O)O)n(CC)c2ccccc12	i	i	i	?	i	i
CCCOc1cc(N)ccc1C(=O)OCCN(CC)CC	0.13µM!	i	i	i	?	i
CCc1cc(C(=O)Nc2cc(S(=O)(=O)N3CCCCC3)ccc2N2CCN(C)CC2)sc1C	4.61µM	-70.4	?	nt	4.11µM	?
S=C(Nc1ccccc1Cl)N(Cc1ccccc1)Cc1cccnc1	i	i	i	i	16.4µM	i
COc1ccccc1N1CCN(CC(=O)NCc2ccc(Cl)cc2)CC1	i	i	i	i	?	i
Cc1ccc(Cl)cc1N(CC(=O)NC(C)c1ccccc1)S(C)(=O)=O (stereo unspecified)	i	i	i	i	i	?
O=C(CC1N=C2c3ccccc3N=C(SCc3ccc(Cl)cc3)N2C1=O)NCc1ccco1 (stereo unspecified)	?	i	i	i	?	i
O=C(NC(=O)c1ccccc1F)Nc1nc(-c2cccs2)cc(C(F)(F)F)n1	23µM	i	i	?	?	i
C/C(=N\Nc1nc(-c2ccccn2)nc2ccccc12)c1ccc(F)cc1	2.6µM	i	?	i	5.8µM	i
Cc1ccc(CNCc2ccc3c(c2)n(C)c(=O)n3C)cc1	i	nt	nt	nt	i	nt
Cc1ccc(N(CCC#N)C(=O)COC(=O)C2=COCCO2)cc1	i	i	i	i	i	i
Nc1nnc(SCc2nc3scc(-c4ccccc4)c3c(=O)[nH]2)s1	23µM	i	i	i	18µM	i
O=C(Nc1ccc(S(=O)(=O)N2CCCC2)cc1)c1ccc(CN2CCOCC2)cc1	?	i	i	?	?	i
CN(C)CCn1c2ccccc2c2nc3ccc([N+](=O)[O-])cc3cc21	2.06µM	nt	?	?	2.91µM	i
CCN1CCC(C(=O)NC(c2ccc(F)cc2)c2ncccc2C)CC1 (stereo unspecified)	i	i	i	nt	i	i
COc1ccc(C(=O)OCn2nnc3ccccc3c2=O)cc1	i	i	i	i	?	i
COc1ccc(S(=O)(=O)N2CCOc3ccccc32)cc1	5.17µM	i	13µM	?	3.66µM	?
Cc1ccc(C)c(SCC(=O)NCC(c2ccco2)N2CCCCC2)c1 (stereo unspecified)	?	i	i	i	21µM	i
COCCCNCC1C(Oc2ccc(Cl)cc2)C(=O)N1c1ccccc1C (stereo unspecified)	?	-76	i	i	16µM	i
CCC1C(=O)C[C@H]2CCN3C(=O)CCCC1C23 (stereo partly specified)	i	i	i	i	i	i
O=C1N[C@@H](Cc2ccccc2)C(=O)N2[C@@H]3N(S(=O)(=O)c4ccccc4)c4ccccc4[C@]3(Br)C[C@@H]12	?	?	i	nt	?	?
